Test [1] in a line: NCI Yeast Anticancer Drug Screen. Data for the rad50 strain (AID 155).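 Also: 0% = growth of vehicle-only cultures of the same strain.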 The conditions noted are these: S. cerevisiae rad50 strain growth inhibition, stronger effect = higher value. The gist of the method:
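Yeast carrying a defined DNA repair defect were exposed to test compounds, and growth was compared with vehicle-treated controls to give percent inhibition.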

The nature of test [2]: NCI Yeast Anticancer Drug Screen. Data for the mec2-1 strain (AID 157). The following applies: S. cerevisiae mec2-1 strain, stronger effect = higher value. The essentials: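 Mutant yeast (mec2-1) grown with compound; growth inhibition relative to vehicle control reported.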
A short description of test [3]: NCI Yeast Anticancer Drug Screen. Data for the sgs1 mgt1 strain (AID 161).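 Also: 0% = growth of cultures given vehicle only.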 The following applies: S. cerevisiae sgs1 mgt1 strain, stronger effect = higher value. The gist of the method: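 This yeast growth screen uses a strain with defined DNA-repair lesions; compound-treated growth is compared with vehicle-treated growth.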
The nature of test [4]: NCI Yeast Anticancer Drug Screen. Data for the cln2 rad14 strain (AID 165).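 Also: 0% = growth equal to vehicle treated cultures.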 The following applies: S. cerevisiae cln2 rad14 strain, stronger effect = higher value. The gist of the method:
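Readout is yeast growth inhibition versus vehicle-treated controls, using a strain with cln2 and rad14 alterations exposed to compound.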

Test [5] is described as follows: NCI Yeast Anticancer Drug Screen. Data for the bub3 strain (AID 167). The following applies: S. cerevisiae bub3 mutant strain, stronger effect = higher value. The gist of the method:
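Compounds were applied to a genetically altered yeast strain carrying a cell-cycle control defect. Growth inhibition was scored against vehicle-treated controls.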

The nature of test [6]: NCI Yeast Anticancer Drug Screen. Data for the mlh1 rad18 strain (AID 175). The conditions noted are these: S. cerevisiae mlh1 rad18 strain growth inhibition, stronger effect = higher value. The essentials: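 Genetically defined yeast (DNA repair-deficient) exposed to compounds; growth inhibition determined relative to vehicle.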
Setting [7] is: at 5.0 µM (retest, dose inferred, filed as 0.5).
The mark [8] stands for this setting: at 50.0 µM (retest, dose inferred, filed as 5.0).

The structures appear in SMILES notation. This is part of a sample that, as a whole, favours compounds with a hit. Of some 79,000 tested, about 15% had one in any assay. Values without a mark were called inactive. Calls of active or inactive are those of the source. Rule as the data show it: active = growth inhibition above about 70%; inactive = the rest.

As to `O=C(O)COc1ccccc1C(=O)O`, the growth inhibition in test [1] (setting [7]) is 0%; in test [1] (setting [8]), -3%; in test [1] (at 50.0 µM), 4.55%; in test [2] (setting [7]), -2%; in test [2] (setting [8]) it was -3%; in test [2] (at 50.0 µM), 29.4%. In addition, the growth inhibition was 1% in test [3] (setting [7]); 0% in test [3] (setting [8]); -1.95% in test [3] (at 50.0 µM); -2% in test [4] (setting [7]); 2% in test [4] (setting [8]); 23.8% in test [4] (at 50.0 µM). For the same compound, the growth inhibition in test [5] (setting [7]) is -5%; in test [5] (setting [8]), -5%; in test [5] (at 50.0 µM) it was 11.6%; in test [6] (setting [7]), 1%; in test [6] (setting [8]), -1%; in test [6] (at 50.0 µM), 5.7%.

On to `O=C(O)c1c(-c2ccccc2)cc(-c2ccccc2)cc1-c1ccccc1`, for which the growth inhibition in test [1] (setting [7]) is 93% (active); in test [1] (setting [8]) it was 98% (active); in test [1] (at 50.0 µM), 99.1% (active); in test [2] (setting [7]), 90% (active); in test [2] (setting [8]), 98% (active); in test [2] (at 50.0 µM), 99.2% (active). The growth inhibition was 93% (active) in test [3] (setting [7]); 99% (active) in test [3] (setting [8]); 99.3% (active) in test [3] (at 50.0 µM); 90% (active) in test [4] (setting [7]); 98% (active) in test [4] (setting [8]); 97.8% (active) in test [4] (at 50.0 µM). Also, the growth inhibition was 88% (active) in test [5] (setting [7]); 95% (active) in test [5] (setting [8]); 98.2% (active) in test [5] (at 50.0 µM); 92% (active) in test [6] (setting [7]); 98% (active) in test [6] (setting [8]); 98.9% (active) in test [6] (at 50.0 µM).

Regarding `N#Cc1ccc(OC(=O)Nc2c(Cl)cccc2Cl)cc1`, the growth inhibition in test [1] (setting [7]) was 46%; in test [1] (setting [8]), 41%; in test [1] (at 50.0 µM) it was 80.4% (active); in test [2] (setting [7]) it was 36%; in test [2] (setting [8]), 42%; in test [2] (at 50.0 µM), 82.2% (active). Moreover, the growth inhibition in test [3] (setting [7]) was 44%; in test [3] (setting [8]) it was 53%; in test [3] (at 50.0 µM), 86.2% (active); in test [4] (setting [7]) it was 34%; in test [4] (setting [8]) it was 45%; in test [4] (at 50.0 µM), 83.9% (active). Moreover, the growth inhibition in test [5] (setting [7]) was 31%; in test [5] (setting [8]) it was 70% (active); in test [5] (at 50.0 µM) it was 84.3% (active); in test [6] (setting [7]) it was 47%; in test [6] (setting [8]), 50%; in test [6] (at 50.0 µM) it was 83.5% (active).

For the compound `CCCCCCCCCCCCCCC(C(=O)O)S(=O)(=O)O` (stereo not given), the growth inhibition is 0% in test [1] (setting [7]); 85% (active) in test [1] (setting [8]); 98.9% (active) in test [1] (at 50.0 µM); -1% in test [2] (setting [7]); 58% in test [2] (setting [8]); 99.7% (active) in test [2] (at 50.0 µM). The growth inhibition in test [3] (setting [7]) is -3%; in test [3] (setting [8]), 69%; in test [3] (at 50.0 µM), 87% (active); in test [4] (setting [7]), -2%; in test [4] (setting [8]), 70% (active); in test [4] (at 50.0 µM), 95.7% (active). Also, the growth inhibition is -4% in test [5] (setting [7]); 66% in test [5] (setting [8]); 99.6% (active) in test [5] (at 50.0 µM); 0% in test [6] (setting [7]); 83% (active) in test [6] (setting [8]); 99.6% (active) in test [6] (at 50.0 µM).

In the case of `N=Cc1cc([N+](=O)[O-])ccc1O`, the growth inhibition in test [1] (setting [7]) was -5%; in test [1] (setting [8]), 94% (active); in test [1] (at 50.0 µM) it was 96.8% (active); in test [2] (setting [7]), -1%; in test [2] (setting [8]) it was 98% (active); in test [2] (at 50.0 µM), 93% (active). The growth inhibition was -2% in test [3] (setting [7]); 93% (active) in test [3] (setting [8]); 98.5% (active) in test [3] (at 50.0 µM); 16% in test [4] (setting [7]); 95% (active) in test [4] (setting [8]); 94.5% (active) in test [4] (at 50.0 µM). In addition, the growth inhibition was -20% in test [5] (setting [7]); 96% (active) in test [5] (setting [8]); 71.3% (active) in test [5] (at 50.0 µM); 12% in test [6] (setting [7]); 98% (active) in test [6] (setting [8]); 98.2% (active) in test [6] (at 50.0 µM).

The values are drawn from PubChem BioAssay (NCI).
